Laboratory results taken from PubChem BioAssay (NCATS).
Records with an inconclusive call do not appear. The source made the active and inactive calls. Unless noted, calls follow the shape of the full dose curve.

Key:
[1] = Cell Viability - BJ (AID 421); details: BJ fibroblast viability, qHTS;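 also: potency is read from the fitted curve at half-maximal effect; cells exposed to compound for 40 hours at 37 °C before readout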
Summary of the method: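 Cytotoxicity as drop in intracellular ATP (CellTiter-Glo, 20 min RT) after 40 hr compound exposure of BJ fibroblasts at 37 °C. Titrations scaled between DMSO and 100 uM tamoxifen, Hill-fitted for AC50.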

[2] = Cell Viability - Jurkat (AID 426;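 active = dose-dependent loss of cell ATP signal giving a full or clear fitted curve, ranked by lower potency value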;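 also: potency is read from the fitted curve at half-maximal effect; cells exposed to compound for 40 hours at 37 °C before ATP read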); details: qHTS
Summary of the method: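 Seed 5000 Jurkat E6-1 cells/well; add compound; incubate 40 hr at 37 °C; add CellTiter-Glo; wait 20 min at room temperature; read luminescence. Fit concentration-response with Hill equation for AC50.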

[3] = Cell Viability - Hek293 (AID 427;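 active = compounds whose dose-response curve shows a full or clear partial loss of cell viability, called from curve shape rather than a numeric limit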;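 also: potency is read from the fitted curve at half-maximal effect; cells exposed to compound for 40 hours at 37 °C before reading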); details: qHTS
Summary of the method: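 Luminescent ATP content (CellTiter-Glo, 20 min at room temperature) was measured after a 40 hr, 37 °C compound exposure of HEK293 cells. AC50 values came from Hill-equation fits of qHTS concentration-response data normalized to DMSO and 100 uM tamoxifen.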

[4] = Cell Viability - HepG2 (AID 433); details: qHTS;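 also: potency is read from the fitted curve at half-maximal effect; cells exposed to compound for 40 hours; potency for ATP loss meaning cytotoxicity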
Summary of the method: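 Cytotoxicity read as ATP loss (CellTiter-Glo luminescence) after 40 hr compound exposure of HepG2, 1500 cells/well, 37 °C. AC50 by Hill equation; 0% set by DMSO, 100% inhibition by 100 uM tamoxifen.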

[5] = Cell Viability - SK-N-SH (AID 435); details: SK-N-SH neuroblastoma cell viability qHTS; also: potency is read from the fitted curve at half-maximal effect
Summary of the method: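 qHTS cytotoxicity: CellTiter-Glo ATP luminescence after 40 h compound exposure of human neuroblastoma SK-N-SH cells at 37 °C. AC50 derived by Hill-equation fitting, with DMSO as basal and 100 uM tamoxifen as full inhibition.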

[6] = biological target: Mitogen-activated protein kinase 10 (Mus musculus) (UniProt Q61831); assay: JNK3 AlphaScreen Assay (AID 530; active = well fitted curve in either direction with a large enough effect, not every such curve was filed as active;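 also: kinase came from lysate of stimulated human HepG2 cells; signal reports phosphorylation of biotinylated GST-cJun 1-79 at Ser73 with 10 µM ATP; % is scaled to controls: 0 for no effect and ±100 for the full control effect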); details: JNK3 lysate, c-Jun phosphorylation; series mostly up to 57.1 µM
Summary of the method: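 Room-temperature AlphaScreen kinase assay; pre-activated HepG2 lysate as JNK3 source, biotin-GST-cJun(1-79) substrate, 10 uM ATP, compound 15 min preincubation.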

[7] = Cell Viability - N2a (AID 540; active = well fitted curve in the direction sought with a large enough effect; an effect the other way counts as inactive or inconclusive;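 also: plate controls were DMSO alone for no effect and tamoxifen control for full effect; nearly all actives have a fitted effect of over 45% in size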); details: N2a mouse neuroblastoma cell viability; activity change, negative = cytotoxicity: at 92.2 µM (top of the series)
Summary of the method: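 First, 1500 N2a cells per well incubate 5 hr at 37 °C; next, compounds are added and incubated 40 hr at 37 °C; finally CellTiter-Glo is added and luminescence read after 20 min, with AC50 derived by Hill modeling.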

[8] = Cell Viability - NIH 3T3 (AID 541; active = well fitted curve in the direction sought with a large enough effect; an effect the other way counts as inactive or inconclusive;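 also: cells exposed to compound for 40 hours; plate controls were DMSO alone for no effect and tamoxifen positive control for full effect; nearly all actives have a fitted effect of over 25% in size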); details: NIH 3T3 cell viability, qHTS; activity change, negative = cytotoxicity: at 92.2 µM (top of the series)
Summary of the method: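 AC50 values reflect concentration-dependent loss of intracellular ATP in NIH 3T3 cells after 40 hr treatment in complete culture medium, quantified by luciferase-based luminescence.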

[9] = Cell Viability - HUV-EC-C (AID 542; active = well fitted curve in the direction sought with a large enough effect; an effect the other way counts as inactive or inconclusive;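 also: cells exposed to compound for 40 hours; % is scaled to controls: 0 for no effect and ±100 for the full control effect; nearly all actives have a fitted effect of over 35% in size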); details: HUV-EC-C endothelial cell viability, qHTS; series mostly up to 92.2 µM
Summary of the method: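 Decrease in cellular ATP, quantified by luciferase luminescence, reflects toxicity in normal human vascular endothelial HUV-EC-C cells given compound for 40 hr in complete culture medium. Values are AC50s from concentration-response curves.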

[10] = Cell Viability - MRC5 (AID 434); details: MRC5 lung fibroblast viability, qHTS;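 also: potency is read from the fitted curve at half-maximal effect; cells exposed to compound for 40 hours at 37 °C; potency reflects cytotoxicity seen as loss of intracellular ATP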
Summary of the method: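 qHTS cytotoxicity in human lung fibroblast MRC5 cells; 40 hr treatment, 37 °C; cellular ATP by luciferase luminescence; DMSO = 0%, 100 uM tamoxifen = 100% inhibition; Hill-fit AC50.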

Nc1cc(Cl)c(N)c(Cl)c1
inactive: Potency [1] > 92 µM | Potency [2] > 92 µM | Potency [3] > 92 µM | Potency [4] > 92 µM | Potency [5] > 92 µM | outcome [6] | activity change, negative = cytotoxicity [7] -5.31% | Potency [8] | Potency [9]

CC(=O)Nc1cccc(N)c1
inactive: Potency [1] > 92 µM | Potency [2] > 92 µM | Potency [3] > 92 µM | Potency [4] > 92 µM | Potency [5] > 92 µM | outcome [6] | activity change, negative = cytotoxicity [7] 5.61% | Potency [8] | Potency [9]

CCOC(=O)OCC
inactive: Potency [1] > 92 µM | Potency [2] > 92 µM | Potency [3] > 92 µM | Potency [4] > 92 µM | Potency [5] > 92 µM | activity change, negative = cytotoxicity [7] -11.2% | Potency [8] | Potency [9]

Nc1cccc2c(=O)[nH][nH]c(=O)c12
inactive: Potency [1] > 92 µM | Potency [2] > 92 µM | Potency [3] > 92 µM | Potency [4] > 92 µM | Potency [5] > 92 µM | outcome [6] | activity change, negative = cytotoxicity [7] 9.7% | Potency [8] | Potency [9]

C(=C/c1ccccc1)/c1ccccc1
inactive: Potency [1] > 92 µM | Potency [2] > 92 µM | Potency [3] > 92 µM | Potency [4] > 92 µM | Potency [5] > 92 µM | outcome [6] | activity change, negative = cytotoxicity [7] -0.717% | Potency [8] | Potency [9]

Cc1cccc(C)c1O
inactive: Potency [1] > 92 µM | Potency [2] > 92 µM | Potency [3] > 92 µM | Potency [4] > 92 µM | Potency [5] > 92 µM | activity change, negative = cytotoxicity [7] -7.98% | Potency [8] | Potency [9]

C[C@@H]1O[C@@H](O[C@@H]2[C@@H](O)[C@H](OCCc3ccc(O)c(O)c3)O[C@H](CO[C@@H]3O[C@H](CO)[C@@H](O)[C@H](O)[C@H]3O)[C@H]2OC(=O)/C=C/c2ccc(O)c(O)c2)[C@H](O)[C@H](O)[C@H]1O
inactive: Potency [1] > 92 µM | Potency [2] > 92 µM | Potency [3] > 92 µM | Potency [4] > 92 µM | Potency [5] > 92 µM | outcome [6] | activity change, negative = cytotoxicity [7] -12.1% | Potency [8] | Potency [9]

O=[N+]([O-])c1c(Cl)cc(Cl)cc1Cl
inactive: Potency [1] > 92 µM | Potency [2] > 92 µM | Potency [3] > 92 µM | Potency [4] > 92 µM | Potency [5] > 92 µM | outcome [6] | activity change, negative = cytotoxicity [7] 3.57% | Potency [8] | Potency [9]

C=C(C)OC(C)=O
inactive: Potency [1] > 92 µM | Potency [2] > 92 µM | Potency [4] > 92 µM | Potency [10] > 92 µM | Potency [5] > 92 µM | outcome [6] | activity change, negative = cytotoxicity [7] -6.88% | Potency [9]

C=C(C)C(N)=O
inactive: Potency [1] > 92 µM | Potency [2] > 92 µM | Potency [4] > 92 µM | Potency [10] > 92 µM | Potency [5] > 92 µM | outcome [6] | activity change, negative = cytotoxicity [7] -7.09% | Potency [8] | Potency [9]

Cc1cc([N+](=O)[O-])ccc1N
inactive: Potency [1] > 92 µM | Potency [2] > 92 µM | Potency [4] > 92 µM | Potency [10] > 92 µM | Potency [5] > 92 µM | outcome [6] | activity change, negative = cytotoxicity [7] -8.91% | Potency [9]

Nc1nc(-c2ccccc2)cs1
inactive: Potency [1] > 92 µM | Potency [2] > 92 µM | Potency [4] > 92 µM | Potency [10] > 92 µM | Potency [5] > 92 µM | outcome [6] | activity change, negative = cytotoxicity [7] -4.72% | Potency [8] | Potency [9]

CCCCCCCCN
inactive: Potency [1] > 92 µM | Potency [2] > 92 µM | Potency [4] > 92 µM | Potency [10] > 92 µM | Potency [5] > 92 µM | outcome [6] | activity change, negative = cytotoxicity [7] 7.89% | Potency [8] | Potency [9]

CCOCCOCC
inactive: Potency [1] > 92 µM | Potency [2] > 92 µM | Potency [4] > 92 µM | Potency [10] > 92 µM | Potency [5] > 92 µM | outcome [6] | activity change, negative = cytotoxicity [7] -1.44% | Potency [8] | Potency [9]

CCCCC(CC)C(=O)O (stereo not given)
inactive: Potency [1] > 92 µM | Potency [2] > 92 µM | Potency [4] > 92 µM | Potency [5] > 92 µM | outcome [6] | activity change, negative = cytotoxicity [7] 4.15% | Potency [8] | Potency [9]

O=C1C=CCCC1
inactive: Potency [1] > 92 µM | Potency [2] > 92 µM | Potency [4] > 92 µM | Potency [10] > 92 µM | Potency [5] > 92 µM | outcome [6] | activity change, negative = cytotoxicity [7] 3.2% | Potency [8] | Potency [9]

O=[N+]([O-])c1cccc(C(F)(F)F)c1
inactive: Potency [1] > 92 µM | Potency [2] > 92 µM | Potency [4] > 92 µM | Potency [10] > 92 µM | Potency [5] > 92 µM | outcome [6] | activity change, negative = cytotoxicity [7] 4.54% | Potency [8] | Potency [9]

COc1ccc(N)c(C)c1
inactive: Potency [1] > 92 µM | Potency [2] > 92 µM | Potency [4] > 92 µM | Potency [10] > 92 µM | Potency [5] > 92 µM | outcome [6] | activity change, negative = cytotoxicity [7] 11.2% | Potency [8] | Potency [9]

Cc1cccc(C(=O)O)c1[N+](=O)[O-]
inactive: Potency [1] > 92 µM | Potency [2] > 92 µM | Potency [4] > 92 µM | Potency [10] > 92 µM | Potency [5] > 92 µM | activity change, negative = cytotoxicity [7] 8.99% | Potency [8] | Potency [9]

O=C(O)c1cccc(Cl)c1Cl
inactive: Potency [1] > 92 µM | Potency [2] > 92 µM | Potency [4] > 92 µM | Potency [10] > 92 µM | Potency [5] > 92 µM | outcome [6] | activity change, negative = cytotoxicity [7] -7.38% | Potency [8] | Potency [9]

CC/C=C1/OC(=O)c2ccccc21
inactive: Potency [1] > 92 µM | Potency [2] > 92 µM | Potency [4] > 92 µM | Potency [10] > 92 µM | Potency [5] > 92 µM | outcome [6] | activity change, negative = cytotoxicity [7] 3.1% | Potency [8] | Potency [9]

Nc1ccccc1[N+](=O)[O-]
inactive: Potency [1] > 92 µM | Potency [2] > 92 µM | Potency [4] > 92 µM | Potency [10] > 92 µM | Potency [5] > 92 µM | outcome [6] | activity change, negative = cytotoxicity [7] -9.35% | Potency [8] | Potency [9]

Cc1cc(C)c(N)cc1C
inactive: Potency [1] > 92 µM | Potency [2] > 92 µM | Potency [4] > 92 µM | Potency [10] > 92 µM | Potency [5] > 92 µM | outcome [6] | activity change, negative = cytotoxicity [7] -1.04% | Potency [8] | Potency [9]

Cc1cc(C)cc(O)c1
inactive: Potency [1] > 92 µM | Potency [2] > 92 µM | Potency [4] > 92 µM | Potency [10] > 92 µM | Potency [5] > 92 µM | outcome [6] | activity change, negative = cytotoxicity [7] -1.73% | Potency [8] | Potency [9]
